Data taken from PubChem BioAssay (Tox21).
Records with an inconclusive call do not appear. The source made the active and inactive calls. Unless noted, calls follow the shape of the dose curve; as a rule, active = well fitted curve in the direction sought with a large enough effect in the repeat runs; inconclusive = weak or mixed curves; inactive = no such curve, though single readings can be large; an effect the other way counts as inactive or inconclusive.

Assays:
[1] = qHTS assay to identify aromatase inhibitors - cell viability counter screen (AID 743084); details: MCF-7 aro ERE viability, CellTiter-Fluor, 24 h; series mostly up to 70.3 µM;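 also: cells stimulated with testosterone during compound exposure; nearly all actives have a fitted effect of over 55% in size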
[2] = biological target: Aryl hydrocarbon receptor (Homo sapiens) (UniProt P35869); assay: qHTS assay to identify small molecule that activate the aryl hydrocarbon receptor (AhR) signaling pathway (AID 743085); details: HepG2 AhR-luc (HG2L7.5c1), luciferase, 24 h; series mostly up to 70.3 µM; also: nearly all actives have a fitted effect of over 15% in size; also: potency is read from the fitted curve at half-maximal effect;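 as to activation: HG2L7.5c1 human HepG2 liver cells with stably integrated DRE-driven firefly reporter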
Sequence of Aryl hydrocarbon receptor (Homo sapiens) (P35869 whole entry, looked up): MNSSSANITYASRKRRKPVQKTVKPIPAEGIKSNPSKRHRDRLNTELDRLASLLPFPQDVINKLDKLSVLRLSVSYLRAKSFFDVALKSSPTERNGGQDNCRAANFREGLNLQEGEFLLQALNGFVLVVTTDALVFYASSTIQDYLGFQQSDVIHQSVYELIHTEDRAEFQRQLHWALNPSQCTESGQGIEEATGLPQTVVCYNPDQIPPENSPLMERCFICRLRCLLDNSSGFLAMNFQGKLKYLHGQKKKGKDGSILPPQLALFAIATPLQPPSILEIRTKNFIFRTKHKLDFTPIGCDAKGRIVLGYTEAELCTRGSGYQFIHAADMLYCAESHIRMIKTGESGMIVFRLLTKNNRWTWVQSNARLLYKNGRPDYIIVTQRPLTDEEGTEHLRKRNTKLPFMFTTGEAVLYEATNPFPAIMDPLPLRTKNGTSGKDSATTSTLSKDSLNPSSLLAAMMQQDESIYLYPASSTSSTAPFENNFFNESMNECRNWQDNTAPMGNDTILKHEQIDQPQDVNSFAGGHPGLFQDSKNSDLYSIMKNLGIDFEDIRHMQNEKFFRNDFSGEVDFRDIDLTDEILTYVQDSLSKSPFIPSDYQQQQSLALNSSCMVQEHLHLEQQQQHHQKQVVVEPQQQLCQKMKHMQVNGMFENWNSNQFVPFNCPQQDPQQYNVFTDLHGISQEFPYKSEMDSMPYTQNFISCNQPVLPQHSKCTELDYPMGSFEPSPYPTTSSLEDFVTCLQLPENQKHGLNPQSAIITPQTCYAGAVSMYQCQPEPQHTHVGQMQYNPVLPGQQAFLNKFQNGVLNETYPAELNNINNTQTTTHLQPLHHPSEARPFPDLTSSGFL
In short: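 Luminescence read-out: ONE-Glo reagent, 30 min at room temperature, in HG2L7.5c1 HepG2 reporter cells treated 24 h at 37C. Viability was measured beforehand by CellTiter-Fluor fluorescence after 30 min at 37C.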

[3] = qHTS assay to identify small molecule that activate the aryl hydrocarbon receptor (AhR) signaling pathway - cell viability counter screen (AID 743086); details: HepG2-AhR-luc viability, CellTiter-Fluor, 24 h; series mostly up to 70.3 µM;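 also: HepG2 liver cells carrying the AhR DRE luciferase reporter; nearly all actives have a fitted effect of over 45% in size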
In short: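 Cytotoxicity counter screen: CellTiter-Fluor signal (30 min, 37 C) in 4000 HepG2 cells/well carrying the DRE-luciferase reporter, following 24 h compound exposure at 37 C.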

[4] = biological target: Peroxisome proliferator-activated receptor gamma (Homo sapiens) (UniProt P37231); assay: qHTS assay to identify small molecule agonists of the peroxisome proliferator-activated receptor gamma (PPARg) signaling pathway (AID 743094; active = well fitted activation curve with a large enough effect in the signal ratio in the repeat runs, not every such curve was filed as active; the % refers to the signal ratio); details: HEK293H PPARg-UAS-bla, beta-lactamase FRET ratio, 17 h; series mostly up to 57 µM
Sequence of Peroxisome proliferator-activated receptor gamma (Homo sapiens) (P37231 whole entry, looked up): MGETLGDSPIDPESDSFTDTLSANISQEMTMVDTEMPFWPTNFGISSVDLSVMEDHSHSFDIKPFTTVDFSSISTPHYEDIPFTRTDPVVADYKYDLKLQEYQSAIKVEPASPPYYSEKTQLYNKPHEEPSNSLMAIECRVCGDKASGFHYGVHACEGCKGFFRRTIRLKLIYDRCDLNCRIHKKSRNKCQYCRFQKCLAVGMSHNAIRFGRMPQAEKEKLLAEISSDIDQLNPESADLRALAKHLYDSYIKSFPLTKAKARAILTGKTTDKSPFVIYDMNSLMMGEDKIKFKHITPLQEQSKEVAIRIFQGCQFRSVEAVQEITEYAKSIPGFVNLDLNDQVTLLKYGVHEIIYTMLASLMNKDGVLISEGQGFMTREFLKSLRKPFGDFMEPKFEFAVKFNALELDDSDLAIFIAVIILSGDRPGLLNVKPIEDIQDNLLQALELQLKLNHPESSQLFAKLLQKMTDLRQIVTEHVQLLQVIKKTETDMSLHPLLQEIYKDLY
In short: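 Reporter activation was scored by fluorescence of cleaved LiveBLAzer B/G substrate (1 h, room temperature) in PPARg-bla HEK293H cells previously treated 17 h at 37C with DMSO-dissolved compounds.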

[5] = qHTS assay to identify small molecule antagonists of the peroxisome proliferator-activated receptor gamma (PPARg) signaling pathway - cell viability counter screen (AID 743194); details: PPARg-bla HEK293H viability, CellTiter-Glo luminescence, 17 h; Potency: co-treated with 50 nM rosiglitazone; series mostly up to 62.6 µM; also: nearly all actives have a fitted effect of over 55% in size
In short: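 Viability was measured as CellTiter-Glo luminescence in GeneBLAzer PPARg UAS-bla HEK293H cells. These cells had been exposed 17 h at 37 C to compounds together with rosiglitazone at 50 nM final, with the beta-lactamase readout taken in the same wells.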

[6] = qHTS assay for small molecule agonists of the antioxidant response element (ARE) signaling pathway (AID 743202; active = well fitted activation curve with a large enough effect in the signal ratio in the repeat runs, not every such curve was filed as active; the % refers to the signal ratio; also: potency is read from the fitted curve at half-maximal effect); details: HepG2 ARE-bla reporter, beta-lactamase FRET, 16 h; series mostly up to 73.3 µM
In short: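 After 16 hours of compound treatment at 37 C, HepG2 cells with a stably integrated ARE-driven beta-lactamase reporter were loaded 2 hours at room temperature with LiveBLAzer B/G FRET substrate and fluorescence intensity measured.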

[7] = qHTS assay for small molecule agonists of the antioxidant response element (ARE) signaling pathway - cell viability counter screen (AID 743203; calls by dose curve; also: nearly all actives have a fitted effect of over 55% in size); details: ARE-bla HepG2 viability, CellTiter-Glo luminescence, 16 h; series mostly up to 73.3 µM
In short: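 Viability counter screen: stably transfected ARE-bla HepG2 line, 16 hrs compound exposure at 37C/5% CO2, ATP-based CellTiter-Glo luminescence measured in the reporter wells.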

[8] = qHTS assay for small molecule activators of the heat shock response signaling pathway (AID 743210; active = well fitted activation curve with a large enough effect in the signal ratio in the repeat runs, with a control signal flat, not every such curve was filed as active; the % refers to the signal ratio); details: HeLa HSE-bla reporter, beta-lactamase ratio, 5 h; series mostly up to 62.6 µM
In short: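 Compound exposure lasted 5 h at 37 C in HeLa cells carrying a heat-shock-element-driven beta-lactamase reporter. Read-out: fluorescence intensity after 2.5 h room-temperature loading with LiveBLAzer B/G FRET substrate.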

[9] = biological target: Peroxisome proliferator-activated receptor delta (Homo sapiens) (UniProt Q03181); assay: qHTS assay to identify small molecule agonists of the peroxisome proliferator-activated receptor delta (PPARd) signaling pathway (AID 743212; calls by dose curve); details: HEK293H PPARd-UAS-bla, beta-lactamase FRET ratio, 17 h; series mostly up to 62.6 µM
Sequence of Peroxisome proliferator-activated receptor delta (Homo sapiens) (Q03181 whole entry, looked up): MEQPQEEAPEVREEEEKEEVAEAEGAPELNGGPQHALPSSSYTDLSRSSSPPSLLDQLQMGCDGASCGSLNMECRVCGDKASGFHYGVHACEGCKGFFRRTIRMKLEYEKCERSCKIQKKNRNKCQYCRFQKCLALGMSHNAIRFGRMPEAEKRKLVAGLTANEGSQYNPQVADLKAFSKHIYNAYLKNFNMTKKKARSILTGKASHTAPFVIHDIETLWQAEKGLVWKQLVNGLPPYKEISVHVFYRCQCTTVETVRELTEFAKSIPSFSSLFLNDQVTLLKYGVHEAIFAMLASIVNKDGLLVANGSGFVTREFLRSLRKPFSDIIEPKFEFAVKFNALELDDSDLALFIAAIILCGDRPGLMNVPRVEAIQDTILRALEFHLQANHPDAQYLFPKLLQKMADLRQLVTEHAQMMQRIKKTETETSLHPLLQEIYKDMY
In short: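 Beta-lactamase reporter readout: a ratiometric FRET signal from the LiveBLAzer substrate after 2 h at room temperature. Compound exposure at 37 °C in PPARδ-bla HEK293H cells driven by an upstream activator sequence.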

[10] = qHTS assay to identify small molecule antagonists of the peroxisome proliferator-activated receptor delta (PPARd) signaling pathway - cell viability counter screen (AID 743213); details: PPARd-bla HEK293H viability, CellTiter-Glo luminescence, 17 h; series mostly up to 62 µM; also: nearly all actives have a fitted effect of over 50% in size
In short: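 HEK293H cells with the PPARd UAS-bla reporter, co-treated 17 h at 37 C with compounds and L165041 (300 nM final), were lysed with CellTiter-Glo. Luminescence indicated viable cell content.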

[11] = biological target: Peroxisome proliferator-activated receptor delta (Homo sapiens) (UniProt Q03181); assay: qHTS assay to identify small molecule antagonists of the peroxisome proliferator-activated receptor delta (PPARd) signaling pathway (AID 743215; active = well fitted inhibition curve with a large enough effect in the signal ratio in the repeat runs, not every such curve was filed as active; the % refers to the signal ratio;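 also: cells stimulated with agonist L165041 at 300 nM final during compound exposure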); details: HEK293H PPARd-UAS-bla, beta-lactamase FRET ratio, antagonist, 17 h; series mostly up to 62 µM
In short: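 Plated HEK293H PPARd-bla cells rested 5 h at 37 C and 5% CO2. Compound, then agonist L165041 at 300 nM final, was added; 17 h at 37 C followed. Substrate loading, 2 h room temperature, fluorescence measured.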

[12] = biological target: Bile acid receptor (Homo sapiens) (UniProt Q96RI1); assay: qHTS assay to identify small molecule antagonists of the farnesoid-X-receptor (FXR) signaling pathway (AID 743217; active = well fitted inhibition curve with a large enough effect in the signal ratio in the repeat runs, not every such curve was filed as active; the % refers to the signal ratio); details: HEK293T FXR-UAS-bla, beta-lactamase ratio, CDCA-stimulated, 16 h; series mostly up to 62.6 µM
Sequence of Bile acid receptor (Homo sapiens) (Q96RI1 whole entry, looked up): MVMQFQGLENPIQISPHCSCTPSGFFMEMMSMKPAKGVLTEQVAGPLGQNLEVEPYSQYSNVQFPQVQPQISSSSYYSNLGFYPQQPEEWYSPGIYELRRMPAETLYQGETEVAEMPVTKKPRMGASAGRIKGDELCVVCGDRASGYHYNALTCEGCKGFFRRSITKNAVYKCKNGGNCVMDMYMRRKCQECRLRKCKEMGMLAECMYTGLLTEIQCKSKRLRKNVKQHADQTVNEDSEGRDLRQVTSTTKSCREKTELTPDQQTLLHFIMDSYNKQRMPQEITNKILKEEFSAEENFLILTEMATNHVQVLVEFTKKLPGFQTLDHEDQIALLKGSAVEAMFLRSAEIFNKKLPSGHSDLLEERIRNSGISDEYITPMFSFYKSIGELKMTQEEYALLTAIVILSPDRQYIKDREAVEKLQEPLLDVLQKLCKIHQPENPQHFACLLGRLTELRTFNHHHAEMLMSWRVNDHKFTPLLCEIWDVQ
In short: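 Screen of the Tox21 10K library in quantitative HTS format using FXR-UAS-bla HEK 293T reporter cells. Agonist chenodeoxycholic acid, 50 uM final, added with compounds; 16 h incubation at 37 °C; beta-lactamase FRET fluorescence measured.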

[13] = qHTS assay to identify small molecule agonists of the farnesoid-X-receptor (FXR) signaling pathway - cell viability counter screen (AID 743218); details: FXR-bla HEK293T viability, CellTiter-Glo luminescence, 16 h; series mostly up to 62.6 µM; also: nearly all actives have a fitted effect of over 45% in size
In short: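 Viability of FXR-bla HEK 293T cells is measured by ATP-based CellTiter-Glo luminescence following 16 h compound treatment at 37 C and a prior 2 h room-temperature beta-lactamase substrate step.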

[14] = biological target: Bile acid receptor (Homo sapiens) (UniProt Q96RI1); assay: qHTS assay to identify small molecule agonists of the farnesoid-X-receptor (FXR) signaling pathway (AID 743220; active = well fitted activation curve with a large enough effect in the signal ratio in the repeat runs, not every such curve was filed as active; the % refers to the signal ratio); details: HEK293T FXR-UAS-bla, beta-lactamase FRET ratio, 16 h; series mostly up to 62.6 µM
In short: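 FXR-UAS-bla HEK 293T cells carrying a UAS-driven beta-lactamase reporter were plated for 5 h at 37C/5% CO2, then exposed to DMSO-dissolved Tox21 10K compounds for 16 h at 37C. A LiveBLAzer B/G FRET substrate was loaded for 2 h at room temperature before fluorescence reading.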

[15] = qHTS assay to identify small molecule antagonists of the farnesoid-X-receptor (FXR) signaling pathway - cell viability counter screen (AID 743221; active = well fitted cell-killing curve with a large enough effect in the repeat runs, not every such curve was filed as active; also: nearly all actives have a fitted effect of over 50% in size); details: FXR-bla HEK293T viability, CellTiter-Glo luminescence, 16 h; series mostly up to 62.6 µM
In short: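 HEK 293T FXR-bla cells, 5 h pre-incubation; compound + CDCA 50 uM final, 16 h, 37 C; beta-lactamase FRET read first, then CellTiter-Glo luminescence, 30 min RT.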

[16] = qHTS assay for small molecule activators of the heat shock response signaling pathway - cell viability counter screen (AID 743209); details: HSE-bla HeLa viability, CellTiter-Glo luminescence, 5 h; series mostly up to 62.6 µM; also: nearly all actives have a fitted effect of over 50% in size
In short: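 Viability of HSE-bla HeLa cells is measured with CellTiter-Glo in the wells already used for the reporter read. Compound exposure lasts 5 h at 37 C, and luminescence is read after 30 min at room temperature.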

[17] = qHTS assay to identify small molecule agonists of the peroxisome proliferator-activated receptor delta (PPARd) signaling pathway - cell viability counter screen (AID 743211); details: PPARd-bla HEK293H viability, CellTiter-Glo luminescence, 17 h; series mostly up to 62.6 µM; also: nearly all actives have a fitted effect of over 55% in size
In short: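 Read-out: CellTiter-Glo luminescence, 30 min RT, measured in the same wells as the beta-lactamase reporter. Cells: GeneBLAzer PPAR delta UAS-bla HEK293H, 3000 cells/well, compound exposure 17 h at 37C.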

[18] = biological target: Vitamin D3 receptor (Homo sapiens) (UniProt P11473); assay: qHTS assay to identify small molecule antagonists of the vitamin D receptor (VDR) signaling pathway (AID 743223; active = well fitted inhibition curve with a large enough effect in the signal ratio in the repeat runs, not every such curve was filed as active; the % refers to the signal ratio); details: VDR-UAS-bla HEK293T, beta-lactamase FRET ratio, 16 h; series mostly up to 61 µM
Sequence of Vitamin D3 receptor (Homo sapiens) (P11473 whole entry, looked up): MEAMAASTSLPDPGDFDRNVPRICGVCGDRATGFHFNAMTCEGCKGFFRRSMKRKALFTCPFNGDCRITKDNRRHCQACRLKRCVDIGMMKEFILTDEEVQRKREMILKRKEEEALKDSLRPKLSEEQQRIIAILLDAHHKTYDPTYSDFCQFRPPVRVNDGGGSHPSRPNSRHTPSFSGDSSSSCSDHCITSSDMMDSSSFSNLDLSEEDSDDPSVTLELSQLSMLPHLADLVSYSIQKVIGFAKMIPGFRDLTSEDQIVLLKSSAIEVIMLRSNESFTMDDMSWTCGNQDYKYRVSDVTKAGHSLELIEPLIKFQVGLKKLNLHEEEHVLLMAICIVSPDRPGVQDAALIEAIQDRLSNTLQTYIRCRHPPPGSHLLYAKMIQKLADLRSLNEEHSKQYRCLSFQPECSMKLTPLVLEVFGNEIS
In short: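 Beta-lactamase reporter read-out: FRET substrate fluorescence after 2 h at room temperature, following 16 h exposure of VDR-bla cells to test compound plus 3 nM (final) 1alpha,25-dihydroxyvitamin D3 agonist at 37C.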

[19] = biological target: Vitamin D3 receptor (Homo sapiens) (UniProt P11473); assay: qHTS assay to identify small molecule agonists of the vitamin D receptor (VDR) signaling pathway (AID 743222; calls by dose curve); details: HEK293T VDR-UAS-bla, beta-lactamase FRET ratio, 16 h; series mostly up to 63.5 µM
In short: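 Fluorescence from cleaved LiveBLAzer B/G FRET substrate served as readout. VDR-bla cells had been treated 16 h at 37C with test compounds in DMSO, following a 4 h settling period, and substrate was loaded for 2 h at RT.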

Measured: Potency

CCN[C@@H](C)Cc1cccc(C(F)(F)F)c1
not listed: [16] | [17] | [18] | [19]
inactive: all other assays above

CCC1(c2ccccc2)CCC(=O)NC1=O (centres undefined)
not listed: [12] | [14] | [19]
inactive: all other assays above

CCCN1CCC[C@@H]2Cc3[nH]ncc3C[C@H]21
active: [2] 9.44 µM
not listed: [9] | [10] | [11] | [18] | [19]
inactive: all other assays above

O=C(O)C(Cl)Br (centres undefined)
active: [6] 4.91 µM
not listed: [16] | [17] | [18]
inactive: all other assays above

O=P(O)(O)CN(CP(=O)(O)O)CP(=O)(O)O
not listed: [12] | [14]
inactive: all other assays above

CNC(=O)NC(O)C(Cl)(Cl)Cl (centres undefined)
not listed: [10] | [12] | [14]
inactive: all other assays above

Oc1ccc(Cc2ccc(O)cc2)cc1
active: [6] 27.5 µM
not listed: [8] | [10] | [12] | [14] | [18] | [19]
inactive: all other assays above

Cc1ccc(Cl)c(O)c1
not listed: [10] | [18]
inactive: all other assays above
